# Measurements: PubChem BioAssay (Tox21)
# Several values for one entry are separate records, joined by “and”; a condition that tells them apart may be missing. Equal values may be shown once. Results filed as inconclusive are left out. A call without a number means that no potency is given here. More than one record can exist for a structure, and the calls need not agree. Activity calls are given as the source filed them. Unless noted, the call rests on the fitted dose curve; in most records, active means well fitted curve in the direction sought with a large enough effect in the repeat runs; inconclusive means weak or mixed curves; inactive means no such curve, though single readings can be large; an effect the other way counts as inactive or inconclusive.
# Assays:
# [1] = target: Nuclear receptor subfamily 1 group I member 3 (Homo sapiens) (UniProt Q14994); assay: qHTS assay to identify small molecule antagonists of the constitutive androstane receptor (CAR) signaling pathway (AID 1224838);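 further: HepG2 cells stably expressing hCAR with CYP2B6 luciferase reporter stimulated by CITCO; nearly all actives have a fitted effect of over 40% in size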
# Procedure, shortened: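 HepG2-CYP2B6-hCAR cells; 4 h pre-incubation; cpd (15 conc) + CITCO 50 nM final; 24 h, 37 C/5% CO2; ONE-Glo, luminescence.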
# [2] = target: Nuclear receptor subfamily 1 group I member 3 (Homo sapiens) (UniProt Q14994); assay: qHTS assay to identify small molecule agonists of the constitutive androstane receptor (CAR) signaling pathway (AID 1224839); further: nearly all actives have a fitted effect of over 15% in size; further: potency means the concentration at half of the fitted maximal effect;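 on activation: HepG2 cells stably carrying human CAR and a CYP2B6 luciferase reporter; series mostly up to about 92 µM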
# Procedure, shortened: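 Luminescence read-out (ONE-Glo, 30 min, room temperature) from double-stable HepG2-CYP2B6-hCAR cells exposed 24 h to 15-point compound series in presence of 0.75 uM PK11195 final.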
# [3] = qHTS assay to identify small molecule antagonists of the estrogen related receptor signaling pathway with the pleiotropic PPARgamma coactivator (PGC) from Tox21 10K library - cell viability counter screen (AID 1224840; active means well fitted cell-killing curve with a large enough effect in the repeat runs, not every such curve was filed as active; further: nearly all actives have a fitted effect of over 40% in size; further: potency means the concentration at half of the fitted maximal effect)
# Procedure, shortened: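 PGC/ERR cells, 2,000/well; 6 h pre-incubation 37 C/5% CO2; cpd in DMSO via pin tool; 17.5 h 37 C; CellTiter-Fluor, 30 min; fluorescence.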
# [4] = qHTS assay to identify small molecule antagonists of the estrogen related receptor signaling pathway with the pleiotropic PPARgamma coactivator (PGC) from Tox21 10K library (AID 1224841; call rule not given here; further: actives are mostly falling curves and most rising ones were filed inactive; nearly all actives have a fitted effect of over 50% in size; further: potency means the concentration at half of the fitted maximal effect)
# Procedure, shortened: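 PGC/ERR cell line, 2,000 cells/well; 6 h pre-incubation 37 C/5% CO2; compounds (DMSO) pinned in; 18 h, 37 C; One-Glo, 30 min RT; luminescence.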
# [5] = qHTS assay to identify small molecule agonists of the estrogen related receptor signaling pathway with the pleiotropic PPARgamma coactivator (PGC) from Tox21 10K library (AID 1224842); further: nearly all actives have a fitted effect of over 15% in size
# Procedure, shortened: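 Luminescence from One-Glo (30 min, room temperature) measured after PGC/ERR cells had 18 h at 37 C with pinned compound (23 nL in DMSO). Cells had been seeded at 2,000 per well and pre-incubated 6 h.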
# [6] = target: Thyrotropin receptor (Homo sapiens) (UniProt P16473); assay: qHTS assay to identify small molecule agonists of the thyroid stimulating hormone receptor (TSHR) signaling pathway (AID 1224843; calls by dose curve; further: nearly all actives have a fitted effect of over 45% in size)
# Procedure, shortened: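 HEK293 cells stably bearing the thyrotropin receptor were plated at 800 cells/well and challenged with compound (30 min, RT). Accumulated cAMP was quantified via cAMP-d2 competing for cryptate-tagged antibody.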
# [7] = qHTS assay to identify small molecule agonists of the hypoxia (HIF-1) signaling pathway - cell viability counter screen (AID 1224844; calls by dose curve; further: nearly all actives have a fitted effect of over 50% in size)
# Procedure, shortened: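 ME-180 HRE-bla cells, 2,000/well, 0.5% dialyzed FBS; 5 hr settle, 17 hr compound at 37C/5% CO2; CCF4-AM reporter read first, then CellTiter-Glo luminescence after 30 min RT.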
# [8] = qHTS assay to identify small molecule agonists of H2AX (AID 1224845; active means well fitted activation curve with a large enough effect in the signal ratio in the repeat runs, not every such curve was filed as active; the % refers to the signal ratio)
# Procedure, shortened: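 Phospho-H2AX Ser139 measured by HTRF (ex 320 nm; em 665 and 620 nm) after 24 hr antibody incubation. Compounds, 15 concentrations, 0.76% DMSO, were applied to CHO-K1 cells for 3hr at 37C before lysis.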
# [9] = qHTS assay to identify small molecule agonists of the hypoxia (HIF-1) signaling pathway (AID 1224846; active means well fitted activation curve with a large enough effect in the signal ratio in the repeat runs, not every such curve was filed as active; the % refers to the signal ratio)
# Procedure, shortened: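 Cell line: CellSensor HRE-bla ME-180; 2,000 cells/well; 0.5% dialyzed FBS; 5 h preincubation; DMSO compound pin transfer; 17 h, 37C, 5% CO2; CCF4-AM added; bla FRET signal scored for activation.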
# [10] = qHTS assay to identify small molecule agonists of H2AX - cell viability counter screen (AID 1224847; calls by dose curve;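 further: wild-type CHO-K1 cells; top concentration of the series differs between compounds; nearly all actives have a fitted effect of over 30% in size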)
# Procedure, shortened: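 CHO-K1 wt, 1000 cells/well, o/n 37C; cpds 15 conc, 3 h 37C, 0.76% DMSO; CellTiter-Glo, 30 min RT, luminescence.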
# Thyrotropin receptor (Homo sapiens), sequence (P16473 whole entry, looked up): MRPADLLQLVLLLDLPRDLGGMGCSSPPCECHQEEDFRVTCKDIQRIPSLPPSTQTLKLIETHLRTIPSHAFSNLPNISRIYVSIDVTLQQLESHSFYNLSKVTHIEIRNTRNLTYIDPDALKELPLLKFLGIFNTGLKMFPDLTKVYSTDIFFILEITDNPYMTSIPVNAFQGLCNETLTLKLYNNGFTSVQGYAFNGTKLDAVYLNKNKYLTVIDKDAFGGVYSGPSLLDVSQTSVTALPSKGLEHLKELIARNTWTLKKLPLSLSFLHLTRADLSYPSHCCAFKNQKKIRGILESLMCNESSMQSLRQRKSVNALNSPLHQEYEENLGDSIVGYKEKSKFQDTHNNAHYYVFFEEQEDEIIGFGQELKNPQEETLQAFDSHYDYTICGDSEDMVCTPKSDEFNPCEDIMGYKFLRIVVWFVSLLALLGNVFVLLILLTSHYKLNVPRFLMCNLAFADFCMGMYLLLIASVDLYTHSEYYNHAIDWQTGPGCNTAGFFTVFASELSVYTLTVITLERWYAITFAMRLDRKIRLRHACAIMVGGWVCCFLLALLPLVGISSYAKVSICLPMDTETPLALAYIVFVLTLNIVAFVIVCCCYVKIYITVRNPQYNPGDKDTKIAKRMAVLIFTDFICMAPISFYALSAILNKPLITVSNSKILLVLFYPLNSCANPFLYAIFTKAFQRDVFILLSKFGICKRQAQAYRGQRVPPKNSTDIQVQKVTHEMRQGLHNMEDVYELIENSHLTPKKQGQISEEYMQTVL
# Nuclear receptor subfamily 1 group I member 3 (Homo sapiens), sequence (Q14994 whole entry, looked up): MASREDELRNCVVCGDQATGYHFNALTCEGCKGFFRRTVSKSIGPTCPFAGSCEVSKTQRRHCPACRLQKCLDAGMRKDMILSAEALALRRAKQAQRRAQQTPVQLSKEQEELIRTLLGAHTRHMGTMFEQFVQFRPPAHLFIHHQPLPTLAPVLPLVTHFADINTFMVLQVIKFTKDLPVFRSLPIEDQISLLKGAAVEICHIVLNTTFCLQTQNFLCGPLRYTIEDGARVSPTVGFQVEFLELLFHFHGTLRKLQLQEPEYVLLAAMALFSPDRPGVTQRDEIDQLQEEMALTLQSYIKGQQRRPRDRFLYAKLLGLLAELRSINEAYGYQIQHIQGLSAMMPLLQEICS
SMILES,Potency [1],Potency [2],Potency [3],Potency [4],outcome [5],Potency [6],Potency [7],Potency [8],outcome [9],Potency [10],activation [2],"viability change, negative = cytotoxic [3]",activation [6],activation (H2AX phosphorylation) [8]
O=C(O)c1ccccc1C(c1ccc(O)cc1)c1ccc(O)cc1,inactive,inactive,inactive,inactive,inactive,inactive,inactive,inactive,inactive,inactive,,,,
CCN(CC)c1ccc(C(=O)c2ccccc2C(=O)O)c(O)c1,inactive,61.3 µM (active) and 34.4 µM (active),inactive,,,inactive,inactive,inactive,,,,,,
O=C(O)CCCC[C@@H]1SC[C@@H]2NC(=O)N[C@@H]21,inactive,inactive,inactive,inactive,inactive,inactive,inactive,inactive,,,,,,
N[C@@H](Cc1cc(I)c(Oc2cc(I)c(O)c(I)c2)c(I)c1)C(=O)O,inactive,inactive,inactive,inactive,inactive,,inactive,inactive,inactive,inactive,,,,
COc1ccc(NC(C)=O)cc1N,inactive,inactive,inactive,,,inactive,inactive,inactive,inactive,,,,,
Cc1cccnc1,inactive,inactive,inactive,inactive,inactive,,inactive,inactive,inactive,inactive,,,,
COS(C)(=O)=O,inactive,inactive,inactive,35.7 µM (active) and inactive,inactive,inactive,inactive,inactive,inactive,,,,,
NNc1nncc2ccccc12,inactive,12.2 µM (active),,,,,inactive,,,,12.7% [at 19 µM] (inactive),3.22% [at 19 µM] (inactive),-1.13% [at 19 µM] (inactive),1% [at 31.6 µM] (inactive)
CN(C)CCCN,inactive,inactive,inactive,inactive,inactive,inactive,inactive,inactive,inactive,,,,,
OCCOCCOCCO,inactive,inactive,inactive,inactive,inactive,inactive,inactive,inactive,inactive,inactive,,,,
CC(=O)CC(=O)Nc1ccccc1C,inactive,inactive,inactive,inactive,inactive,,inactive,inactive,inactive,inactive,,,,
O=c1[nH]c(=O)n([C@H]2C[C@H](O)[C@@H](CO)O2)cc1Br,inactive,7.81 µM (active) and 10.6 µM (active),inactive,,,inactive,inactive,inactive,,,,,,
O=c1[nH]c(=O)n([C@H]2CCCO2)cc1F,inactive,inactive,inactive,,,inactive,inactive,inactive,inactive,,,,,
CCCCCC/C(C=O)=C\c1ccccc1,inactive,inactive,inactive,,,inactive,inactive,inactive,inactive,,,,,
O=C(O)c1cc(=O)c2c(OCC(O)COc3cccc4oc(C(=O)O)cc(=O)c34)cccc2o1,inactive,inactive,inactive,,,inactive,inactive,inactive,,,,,,
CCCCC(CC)CO (centres undefined),inactive,inactive,inactive,,,inactive,inactive,inactive,inactive,,,,,
OCC(CO)(CBr)CBr,inactive,inactive,inactive,inactive,inactive,inactive,inactive,inactive,inactive,inactive,,,,
CCCCCCCCCCCCc1ccccc1,inactive,inactive,inactive,inactive,inactive,inactive,inactive,inactive,inactive,inactive,,,,
CCC(O)OC(O)CC (centres undefined),inactive,inactive,inactive,inactive,inactive,inactive,inactive,inactive,inactive,inactive,,,,
CC(C)(N)CO,inactive,inactive,inactive,inactive,inactive,inactive,inactive,inactive,inactive,,,,,
CC(=O)Nc1cccc(O)c1,inactive,inactive,inactive,,,inactive,inactive,inactive,inactive,,,,,
O=C(Oc1ccccc1)c1ccccc1,inactive,inactive,inactive,inactive,inactive,,inactive,inactive,inactive,,,,,
CCCCCCCCCCCCS,inactive,inactive,inactive,,,inactive,inactive,inactive,inactive,,,,,
CC[C@H](C)C(=O)O[C@H]1C[C@@H](C)C=C2C=C[C@H](C)[C@H](CC[C@@H]3C[C@@H](O)CC(=O)O3)[C@H]21,inactive,inactive,69.6 µM (active) and inactive,inactive,inactive,inactive,inactive,inactive,inactive,,,,,
CSCCC=O,inactive,inactive,inactive,inactive,inactive,,inactive,inactive,inactive,,,,,
